Measurements published in PubChem BioAssay (NCATS).
Several values for one entry are separate records, joined by “and”; a condition that tells them apart may be missing. Equal values may be shown once. Inconclusive results are not listed. Entries that show only a call come without a potency. The source holds several records for some structures; these can differ, active in one and inactive in another. Activity calls are given as the source filed them. Unless noted, the call rests on the fitted dose curve; in most records, active means well fitted curve in the direction sought with a large enough effect; inconclusive means small, poorly fitted or top-dose-only effect, or another doubt; inactive means no such curve, though single readings can be large; an effect the other way counts as inactive or inconclusive.

What was measured:
[1] = Cell Viability - Mesenchymal (AID 546); conditions: mesenchymal cells viability, qHTS; series mostly up to 91.7 µM;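 further: cells exposed to compound for 40 hours before reading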
How it was run: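 Human renal mesenchymal cells (glomerulus-derived), 1000 cells/well, 5 hr 37 °C pre-incubation; compound 40 hr, 37 °C; CellTiter-Glo, 20 min RT; luminescence; AC50 via Hill equation.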

[2] = Cellular Toxicity (caspase-3) HUV-EC-C (AID 656); conditions: HUV-EC-C cells, caspase-3 activation (apoptosis), vehicle = 0, 100 µM tamoxifen = 100%; series mostly up to 92.2 µM
How it was run: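 Luminescent Caspase-Glo 3/7 readout after 16 h, 37 °C compound exposure of HUV-EC-C endothelial cells, 1000 per well, complete medium. AC50 derived by Hill fitting, with DMSO as baseline and 100 uM tamoxifen as full activation.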

[3] = Cellular Toxicity (caspase-3) SHSY5Y (AID 657); conditions: SH-SY5Y caspase-3 activation, DMSO zero, 10 µM staurosporine = 100%; series mostly up to 91.7 µM
How it was run: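 Luminescent Caspase-Glo 3/7 read-out, 1 hr room temperature, follows 16 hours of compound treatment of SH-SY5Y cells at 37 °C. Normalization: DMSO basal, 10 uM staurosporine as 100%; AC50 values from Hill-equation concentration-response fits.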

[4] = Cellular Toxicity (caspase-3) BJ (AID 658); conditions: BJ fibroblasts, luminescence, normalized: DMSO 0%, staurosporine 100%; series mostly up to 91.7 µM
How it was run: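 qHTS, BJ fibroblasts, 1000 cells/well; 5 hr preincubation, 16 hr compound, 37 °C; Caspase-Glo 3/7 reagent, 1 hr RT; luminescence. DMSO = 0%, 10 uM staurosporine = 100%. Hill-equation AC50.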

[5] = Cellular Toxicity (caspase-3) MRC-5 (AID 659); conditions: MRC-5 cells, luminescence, normalized: DMSO 0%, 10 µM staurosporine 100%; series mostly up to 91.7 µM
How it was run: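 MRC-5 fibroblasts, 1500/well; 16 h cpd, 37 °C; Caspase-Glo 3/7, 1 h RT; lumi read. Norm: DMSO = 0%, 10 uM staurosporine = 100%. Hill-fit AC50 from qHTS conc-response.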

[6] = Cellular Toxicity (caspase-3) SK-N-SH (AID 661); conditions: SK-N-SH caspase-3 activation, qHTS, DMSO as zero, staurosporine as full; series mostly up to 91.7 µM
How it was run: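 Cells were seeded and incubated 5 hr at 37 °C, dosed with compound over a concentration range for 16 hr, then given Caspase-Glo 3/7 reagent for 1 hr at room temperature before luminescence reading.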

[7] = Cellular Toxicity (caspase-3) H-4-II-E (AID 663); conditions: H-4-II-E rat hepatoma, scaled: DMSO 0%, 100 µM tamoxifen 100%; series mostly up to 92.2 µM;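 further: cells exposed to compound for 16 hr before readout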
How it was run: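 H-4-II-E rat hepatoma, 1500 cells/well, 5 hr settle at 37 °C; compound 16 hr, 37 °C, complete medium; Caspase-Glo 3/7, 20 min RT; luminescence. DMSO = 0%, 100 uM tamoxifen = 100%; Hill-equation AC50.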

[8] = Cellular Toxicity (caspase-3) Hek293 (AID 664); conditions: HEK293 caspase-3 activation, DMSO = 0%, 100 µM tamoxifen = 100%; series mostly up to 92.2 µM;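 further: cells exposed to compound for 16 h at 37 °C before readout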
How it was run: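 qHTS, HEK293 (human embryonic kidney), 16 h cpd exposure in complete medium. Caspase-3/7 activation = luminescence increase; normalized to DMSO/100 uM tamoxifen; Hill-fit AC50.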

[9] = Cellular Toxicity (caspase-3) N2a (AID 665); conditions: N2a cells, luminescence, normalized: DMSO 0%, 10 µM staurosporine 100%; series mostly up to 92.2 µM;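 further: compound exposure lasted 16 h at 37 °C before readout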
How it was run: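 Caspase-3/7 activation, measured as increased luminescence from aminoluciferin release, is quantified in mouse N2a cells exposed to compounds for 16 h. Values are normalized to DMSO and 10 uM staurosporine, with AC50 derived by Hill modelling.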

[10] = Cellular Toxicity (caspase-3) NIH 3T3 (AID 666); conditions: NIH 3T3 caspase-3 activation, apoptosis/toxicity, 0% DMSO, 100% is 100 µM tamoxifen; series mostly up to 92.2 µM;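 further: caspase signal read after 16 h compound exposure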
How it was run: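 Cells were plated at 1000 per well and incubated 5 hr at 37°C, then compound was added for 16 hr. Caspase-Glo 3/7 reagent followed for 20 min at room temperature before luminescence was read.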

[11] = Cellular Toxicity (caspase-3) Renal Proximal Tubule (AID 667); conditions: renal proximal tubule cells; series mostly up to 91.7 µM;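 further: cells exposed to compound for 16 hours at 37 °C before detection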
How it was run: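 Caspase 3/7 activation measured by luminescent aminoluciferin release in primary rat proximal tubule cells after 16 hr compound exposure at 37 °C. AC50 from Hill-fitted concentration-response, scaled between DMSO and 10 uM staurosporine.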

[12] = biological target: Peroxisome proliferator-activated receptor delta (Homo sapiens) (UniProt Q03181); test: qHTS assay for small molecule agonists of peroxisome proliferator-activated receptor delta signaling (AID 588534; calls by dose curve); conditions: HEK293T PPARdelta-UAS-bla, beta-lactamase ratio, 18 h; series mostly up to 76.7 µM
Sequence of Peroxisome proliferator-activated receptor delta (Homo sapiens) (Q03181 whole entry, looked up): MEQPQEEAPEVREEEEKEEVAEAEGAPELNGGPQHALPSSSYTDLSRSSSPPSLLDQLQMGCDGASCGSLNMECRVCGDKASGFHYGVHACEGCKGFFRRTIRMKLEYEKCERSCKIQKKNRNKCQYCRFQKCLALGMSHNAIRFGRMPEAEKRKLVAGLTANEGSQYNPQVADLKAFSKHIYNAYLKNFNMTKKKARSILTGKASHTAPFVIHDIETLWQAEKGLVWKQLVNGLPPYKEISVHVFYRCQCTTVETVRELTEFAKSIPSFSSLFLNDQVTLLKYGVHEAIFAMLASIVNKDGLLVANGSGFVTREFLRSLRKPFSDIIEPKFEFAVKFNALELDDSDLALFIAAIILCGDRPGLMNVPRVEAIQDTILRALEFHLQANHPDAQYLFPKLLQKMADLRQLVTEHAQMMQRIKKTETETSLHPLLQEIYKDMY
How it was run: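 Agonist-mode qHTS; reporter cells, 5 hrs 37 C pre-incubation; compound titration, 18 hrs 37 C; CCF4 dye, 2 hrs RT; fluorescence read. EC50/efficacy via Hill fit.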

[13] = qHTS assay for small molecule agonists of the antioxidant response element (ARE) signaling pathway (AID 651741; active means well fitted activation curve with a large enough effect in the signal ratio; the % refers to the signal ratio; further: potency means the concentration at half of the fitted maximal effect); conditions: HepG2 ARE-bla reporter, beta-lactamase FRET ratio, 16 h; series mostly up to 96 µM
How it was run: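 Stably integrated ARE-beta-lactamase reporter HepG2 cells; 16 h compound incubation, 37 C; LiveBLAzer FRET substrate 2 h at room temperature; fluorescence intensity.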

[14] = qHTS assay for small molecule disruptors of the mitochondrial membrane potential - 5 hr assay (AID 651755; calls by dose curve; further: nearly all actives have a fitted effect of over 40% in size; further: potency means the concentration at half of the fitted maximal effect); conditions: JC-1-type ratio dye; series mostly up to 92.2 µM
How it was run: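 Read-out: ratiometric Mito-MPS fluorescence, green monomer (ex 490/em 535) vs red mitochondrial aggregate (ex 540/em 590). HepG2 cells treated 5 hr at 37C before 30 min dye loading.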

[15] = biological target: Peroxisome proliferator-activated receptor alpha (Homo sapiens) (UniProt Q07869); test: qHTS assay for small molecule agonists of the peroxisome proliferator-activated receptor alpha (PPARalpha) signaling pathway (AID 651778); conditions: PathHunter PPARalpha complementation, chemiluminescence, 6 h; stronger effect = higher value
Sequence of Peroxisome proliferator-activated receptor alpha (Homo sapiens) (Q07869 whole entry, looked up, the tested form may be a part): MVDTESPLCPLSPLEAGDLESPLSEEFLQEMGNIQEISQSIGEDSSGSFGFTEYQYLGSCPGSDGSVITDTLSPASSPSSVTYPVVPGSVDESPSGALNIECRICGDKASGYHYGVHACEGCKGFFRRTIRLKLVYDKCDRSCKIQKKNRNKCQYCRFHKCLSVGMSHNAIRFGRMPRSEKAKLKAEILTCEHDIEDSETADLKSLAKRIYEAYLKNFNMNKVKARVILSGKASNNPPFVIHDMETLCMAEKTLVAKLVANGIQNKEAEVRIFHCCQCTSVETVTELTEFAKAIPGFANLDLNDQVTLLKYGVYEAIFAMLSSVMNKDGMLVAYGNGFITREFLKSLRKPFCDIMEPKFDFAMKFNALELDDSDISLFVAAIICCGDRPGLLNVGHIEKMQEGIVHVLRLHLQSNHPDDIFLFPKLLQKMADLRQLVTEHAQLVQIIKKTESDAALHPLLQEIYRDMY
How it was run: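 Enzyme-fragment complementation assay in which ligand-bound PPARalpha translocates and forms an active enzyme that generates chemiluminescence. Cells were plated overnight, exposed to compound for 6 hr at 37 C, and then given detection reagent for 60 min at room temperature.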

[16] = biological target: Nuclear receptor ROR-gamma (Homo sapiens) (UniProt P51449); test: qHTS assay for small molecule antagonists of the retinoid-related orphan receptor gamma (ROR-gamma) signaling pathway (AID 651802); conditions: ROR-gamma antagonist cell reporter assay; series mostly up to 92.2 µM; further: nearly all actives have a fitted effect of over 60% in size; further: potency means the concentration at half of the fitted maximal effect
Sequence of Nuclear receptor ROR-gamma (Homo sapiens) (P51449 whole entry, looked up): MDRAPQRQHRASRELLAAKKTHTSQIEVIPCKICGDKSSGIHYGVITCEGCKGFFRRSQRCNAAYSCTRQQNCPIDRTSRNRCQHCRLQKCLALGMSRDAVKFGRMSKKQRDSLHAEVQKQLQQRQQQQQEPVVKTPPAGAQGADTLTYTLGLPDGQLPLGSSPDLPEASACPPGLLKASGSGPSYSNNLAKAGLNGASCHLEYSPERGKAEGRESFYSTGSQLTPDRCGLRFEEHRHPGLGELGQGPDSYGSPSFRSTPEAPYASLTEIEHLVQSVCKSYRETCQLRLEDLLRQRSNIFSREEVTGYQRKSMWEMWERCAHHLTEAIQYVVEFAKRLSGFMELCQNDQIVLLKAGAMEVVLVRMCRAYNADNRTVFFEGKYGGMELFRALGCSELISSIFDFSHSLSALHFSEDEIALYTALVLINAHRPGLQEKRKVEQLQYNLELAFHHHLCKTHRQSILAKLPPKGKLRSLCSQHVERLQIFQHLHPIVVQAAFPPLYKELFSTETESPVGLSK
How it was run: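 Steps: cells dispensed; compound or DMSO transferred by pin tool; doxycycline added to induce the ROR response element-driven luciferase; plates held 16hr at 37C; ONE-Glo added and luminescence measured.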

[17] = qHTS assay for small molecule antagonists of the retinoid-related orphan receptor gamma (ROR-gamma) signaling pathway - cell viability counter screen (AID 720652; active means well fitted curve in the direction sought with a large enough effect in the repeat runs; an effect the other way counts as inactive or inconclusive;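 further: CHO reporter cells with doxycycline-induced ROR-gamma expression; compound exposure lasted 16 hr before ATP read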); conditions: RORgamma reporter cell line viability counter screen; series mostly up to 92.2 µM
How it was run: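 Steps: seed CHO cells bearing TET-inducible ROR and ROR response element-luciferase; rest 5 hr at 37 C; add compound, then doxycycline; incubate 16 hr; add CellTiter-Glo and read luminescence as ATP-based viability.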

[18] = qHTS assay for small molecule agonists of the antioxidant response element (ARE) signaling pathway measured by Nrf2-dependant transcriptional activity - cell viability counter screen (AID 720653; active means well fitted curve in the direction sought with a large enough effect in the repeat runs; an effect the other way counts as inactive or inconclusive); conditions: ARE-bla HepG2 viability, CellTiter-Glo ATP luminescence, 16 h; max response: stronger effect = lower value
How it was run: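 ARE-bla HepG2 cells treated with compounds for 16 h at 37C; this counter screen measures viability as intracellular ATP by CellTiter-Glo luminescence after 30 min at room temperature.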

[19] = qHTS assay for cell viability of HEK293 cells (AID 743288); conditions: ATP luminescence (CellTiter-Glo), 18 h; max response: stronger effect = lower value; further: nearly all actives have a fitted effect of over 50% in size
How it was run: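 Readout is luciferase-coupled ATP content (CellTiter-Glo luminescence, 30 min room temperature) as a measure of metabolically competent cells. Parental HEK293 cells were plated 5 h or more before compound addition, then treated 18 h at 37 C.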

[20] = qHTS assay for cell viability of the p53RE-bla HCT-116 cell line (AID 743292); conditions: p53RE-bla HCT-116 viability, ATP luminescence, 16 h; series mostly up to 95 µM; further: nearly all actives have a fitted effect of over 55% in size
How it was run: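 Compound-exposed HCT-116 (p53RE-bla) cells, 4,000 per well, were kept 16 h at 37 C following a 5 h preincubation. Cell number was estimated from total ATP by CellTiter-Glo luminescence read after 30 min at room temperature.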

Row | SMILES | outcome [1] | outcome [2] | outcome [3] | outcome [4] | outcome [5] | outcome [6] | outcome [7] | outcome [8] | outcome [9] | outcome [10] | outcome [11] | Potency [12] | Potency [13] | Potency [14] | max response [15] | Potency [16] | outcome [17] | max response [18] | max response [19] | outcome [20]
1 | CC(=O)/C=C/c1ccccc1 | inactive | inactive | inactive | inactive | inactive | inactive | inactive | inactive | inactive | inactive | inactive | inactive | inactive | inactive | -5.69% (inactive) | inactive | inactive | -6.98% (inactive) | -4.92% (inactive) | inactive
2 | CCOC(=O)c1ccccc1N | inactive | inactive | inactive | inactive | inactive | inactive | inactive | inactive | inactive | inactive | inactive | inactive | inactive | inactive | -7.33% (inactive) | inactive | inactive | 3.82% (inactive) | -8.89% (inactive) | inactive
3 | Oc1ccccc1Cl | inactive | inactive | inactive | inactive | inactive | inactive | inactive | inactive | inactive | inactive | inactive | inactive | inactive | inactive | -3.34% (inactive) | – | inactive | -1.76% (inactive) | -13.2% (inactive) | inactive
4 | c1ccc(Nc2ccc3ccccc3c2)cc1 | inactive | inactive | inactive | inactive | inactive | inactive | inactive | inactive | inactive | inactive | inactive | inactive | 42.2 µM (active) and 54.5 µM (active) | 42.2 µM (active) | 18.5% (inactive) and 8.75% (inactive) | inactive | inactive | -8.38% (inactive) and -2.45% (inactive) | -12% (inactive) and -13.2% (inactive) | inactive
5 | CC(C)COC(=O)c1ccccc1C(=O)OCC(C)C | inactive | inactive | inactive | inactive | inactive | inactive | inactive | inactive | inactive | inactive | inactive | – | – | inactive | -0.716% (inactive) | inactive | inactive | 7.97% (inactive) | 0.653% (inactive) | inactive
6 | COC1=CC(=O)OC(CCc2ccc3c(c2)OCO3)C1 (stereo not given) | inactive | inactive | inactive | inactive | inactive | inactive | inactive | inactive | inactive | inactive | inactive | – | inactive | inactive | -0.116% (inactive) | inactive | inactive | -4.13% (inactive) | -5.17% (inactive) | inactive
7 | Oc1ccccc1O | – | – | – | – | – | – | – | – | – | – | – | inactive | 29.8 µM (active) | – | – | 5.96 µM (active) | – | – | – | –
8 | c1ccc2c(c1)-c1cccc3cccc-2c13 | inactive | inactive | inactive | inactive | inactive | inactive | inactive | inactive | inactive | inactive | inactive | inactive | inactive and 30.6 µM (active) | inactive | -3.35% (inactive) and -1.28% (inactive) | inactive | inactive | -12% (inactive) and 0.837% (inactive) | -24.1% (inactive) and 3.9% (inactive) | inactive
9 | CC(=O)C(C)=O | – | – | – | – | – | – | – | – | – | – | – | inactive | – | – | – | – | – | – | – | –
